Only a selection was taken, and hits are over-represented in it overall.
Shiga inhibitor – Shiga toxin inhibition; Vero cells, Shiga toxin protein synthesis inhibition reporter; inhibition, % at 38.7 µM; 290,000 compounds, 9.2% hits; in the data active = inhibition mostly above about 28%, no sharp cut-off; inactive = mostly below about 43%
AMA1-RON2 inh – disrupts binding of P. falciparum AMA1 to RON2; AlphaScreen AMA1-biotinylated RON2 peptide binding; Potency, µM (doses to about 58.2 µM), hits mostly inhibitors; 360,000 compounds, 0.2% hits; AID 720542; also: nearly all actives have a fitted effect of over 45% in size
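AMA1 (3D7) with his tag at 25 nM final met compounds first, then biotinylated RON2 peptide at 25 nM; detection used donor plus acceptor beads, 10 µg/mL apiece, read by AlphaScreen after 30 min at room temperature.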
Cycloheximide cs – counter-screen hit for Shiga toxin inhibitors, cycloheximide. cell reporter, cycloheximide protein synthesis inhibition counterscreen. max response, %. 300,000 compounds, 12% hits; in the data active = max response mostly above about 13%, no sharp cut-off; inactive = mostly below about 14%; also: read at 38.3 µM for the half of the compounds with a filed dose
AmpC no deterg – inhibitors of E. coli AmpC beta-lactamase without detergent; AmpC nitrocefin hydrolysis, absorbance 480 nm, 0.0001% Triton; Potency, µM (series often up to 57.1 µM), actives largely listed as inhibitors; 330,000 compounds, 0.52% hits; AID 485341; also: nearly all actives have a fitted effect of over 20% in size
Target sequence (P00811 whole entry, looked up): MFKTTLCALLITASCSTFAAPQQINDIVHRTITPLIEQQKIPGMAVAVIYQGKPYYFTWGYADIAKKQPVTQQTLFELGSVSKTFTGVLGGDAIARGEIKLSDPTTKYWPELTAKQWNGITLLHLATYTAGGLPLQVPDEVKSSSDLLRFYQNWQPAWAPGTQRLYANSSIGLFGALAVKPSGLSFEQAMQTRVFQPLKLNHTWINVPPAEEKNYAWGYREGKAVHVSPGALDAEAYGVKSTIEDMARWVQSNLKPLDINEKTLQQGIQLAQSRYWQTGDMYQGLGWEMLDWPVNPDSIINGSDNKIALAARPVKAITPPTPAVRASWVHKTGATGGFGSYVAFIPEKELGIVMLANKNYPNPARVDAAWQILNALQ
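AmpC (5.3 nM in the dispensed reagent) in 20 mM phosphate pH 7.0 with 0.01% (detergent screen) or 0.0001% Triton X-100 was preincubated with compounds for 15 min at room temperature. Nitrocefin was then added from an 800 uM solution, and hydrolysis was followed at 480 nm.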
AmpC detergent – blocks E. coli AmpC beta-lactamase in detergent assay; P00811; AmpC hydrolysis of nitrocefin, absorbance 480 nm, 0.01% Triton; Potency, µM (top dose mostly 114 µM), usual class: inhibitors; 370,000 compounds, 0.041% hits; also: nearly all actives have a fitted effect of over 25% in size
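20 mM phosphate pH 7.0 + 0.01% (detergent screen) or 0.0001% Triton X-100; 5.3 nM AmpC reagent; cpd preinc 15 min RT; nitrocefin (800 uM stock) to start; A480 q20 s × 4 min; Activity was normalised to no-enzyme and no-compound control wells.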
SARS PLpro yeast – SARS-CoV PLP inhibition in yeast; S. cerevisiae expressing SARS-CoV PLpro, growth rescue; Potency, µM (series often up to 32.9 µM), actives largely listed as activators; 330,000 compounds, 0.19% hits; calls by dose curve; also: nearly all actives have a fitted effect of over 55% in size
Large screens that a line does not name were inactive. Unless noted, calls follow the shape of the dose curve; as a rule, active = well fitted curve in the direction sought with a large enough effect; inconclusive = small, poorly fitted or top-dose-only effect, or another doubt; inactive = no such curve, though single readings can be large; an effect the other way counts as inactive or inconclusive.

COc1ccccc1N1CCN(C(c2ccccc2)c2nnc(-c3ccccc3Cl)o2)CC1 (stereo not drawn)	none (no result: Shiga inhibitor, AMA1-RON2 inh, Cycloheximide cs, AmpC no deterg, SARS PLpro yeast)
Cc1occc1C(=O)Nc1ccc(S(N)(=O)=O)cc1	none
Clc1ccc(-c2nc3nc4ccccc4nc3n2Cc2ccco2)cc1	Shiga inhibitor 82, Cycloheximide cs 52
O=C(CCS(=O)(=O)c1cccs1)N1CCN(c2ccc(F)cc2)CC1	Shiga inhibitor 79, Cycloheximide cs 41
Cc1ccc(CSc2nc3ccccc3c(=O)[nH]2)cc1	Cycloheximide cs 38
CCc1nc2ccccc2n(CC)c1=O	AmpC detergent inconclusive
O=C(NNC1=C(C(=O)C(F)(F)F)CCC1)c1ccccc1Cl	none
COc1ccc(C(=O)C(=O)N2CCN(C(=O)OCc3ccccc3)CC2)cc1	none (no result: Shiga inhibitor, Cycloheximide cs, AmpC no deterg, AmpC detergent, SARS PLpro yeast)
CC1SCC(=O)N(CC(=O)Nc2ccc3c(c2)OCCO3)C1=O (stereo not drawn)	Cycloheximide cs 33, AmpC detergent inconclusive
CCSc1cnn(-c2ccccc2)c(=O)c1Cl	none (no result: Shiga inhibitor, Cycloheximide cs, AmpC no deterg, AmpC detergent, SARS PLpro yeast)
O=c1nccc(N/N=C/c2ccccc2O)[nH]1	Cycloheximide cs 27
Cn1cc(Br)c(C(=O)NNC(=O)c2ccc(Cl)cc2)n1	Cycloheximide cs 39
Cc1ccccc1N1CCN(C2=NC(=O)/C(=C\c3cccs3)S2)CC1	Shiga inhibitor 104, Cycloheximide cs 78
O=C(O)c1ccc(/C=C(\c2nc3ccccc3[nH]2)c2nc3ccccc3s2)cc1	Shiga inhibitor 40, Cycloheximide cs 30
COc1ccc(COc2cccnc2N)cc1	Shiga inhibitor 56, Cycloheximide cs 35
O=C(Nc1ccc(-c2nc3ncccc3o2)cc1)c1ccc(Br)o1	none
CC1=C(C(=O)Nc2ccccc2Br)C2(CCC(C)CC2)OC1=O (stereo not drawn)	none (no result: Shiga inhibitor, AMA1-RON2 inh, Cycloheximide cs, AmpC no deterg, SARS PLpro yeast)
COc1cccc2c(Cl)c(CC=C(Cl)Cl)c(C)nc12	none
Cc1cc(C(=O)Cn2nnc3ccccc3c2=O)c(C)n1-c1c(C)n(C)n(-c2ccccc2)c1=O	none
Cc1ccc(-c2nc(-c3ccccn3)no2)cc1	none
CCc1ccc(C(=O)Nn2cnc3ccccc3c2=O)cc1	Shiga inhibitor 109, Cycloheximide cs 54
COc1ccc(Nc2ccnc(Nc3ccc(OC)cc3)n2)cc1	Shiga inhibitor 72, AMA1-RON2 inh inconclusive, Cycloheximide cs 37
COc1ccc(-c2cc3cc(OC)c(OC)cc3c(C)n2)cc1C	none
CCOC(=O)CCn1c(=O)c2c(nc(Br)n2Cc2ccccc2)n(C)c1=O	none
O=S(=O)(Nc1nccs1)c1ccc(NS(=O)(=O)c2cccs2)cc1	none
CCCCOc1ccc(N2C(=O)CC(N(O)c3ccccc3)C2=O)cc1 (stereo not drawn)	none
Cc1nn(-c2ccccc2)c(C)c1/C=C/C(=O)OCC(=O)NC1CCS(=O)(=O)C1 (stereo not drawn)	Cycloheximide cs 16
O=C(c1ccc(Cn2ccc([N+](=O)[O-])n2)cc1)N1CCN(Cc2ccccc2)CC1	none
O=C(CCc1nc2ccccc2[nH]1)NC1CCCCC1	none
CCc1ccccc1OC[C@@H](O)CN[C@H]1CCCc2ccccc21	none (no result: Shiga inhibitor, Cycloheximide cs, SARS PLpro yeast)
C[C@@H]1OC(Nc2ccc(N=Nc3ccccc3)cc2)[C@H](O)[C@H](O)[C@H]1O (stereo partly drawn)	Shiga inhibitor 52, Cycloheximide cs 35
CN(C)C(=S)SC(=S)N(C)C	none (no result: AMA1-RON2 inh, AmpC no deterg, AmpC detergent, SARS PLpro yeast)
OC1(c2ccccc2F)CCN(Cc2nnc(-c3ccccc3)o2)CC1	Cycloheximide cs 20
CC(=O)c1cccc(NC(=O)c2ccc3c(c2)OCO3)c1	Cycloheximide cs 52 (no result: Shiga inhibitor)
Cc1cccc(-c2noc(-c3ccccc3C(=O)NCC3CCCO3)n2)c1 (stereo not drawn)	Shiga inhibitor 143, Cycloheximide cs 63
CC(C)N1CC(C(=O)Nc2ccc(Cl)c([N+](=O)[O-])c2)CC1=O (stereo not drawn)	none
Cc1ccc(C(=O)NC(=S)N(C)C2CCCCC2)cc1Br	none (no result: AMA1-RON2 inh)
Cc1ccc(C(=O)Nc2cccc(-c3ccc(N4CCOCC4)nn3)c2)cc1	AmpC detergent inconclusive (no result: Shiga inhibitor, Cycloheximide cs)
CCCOc1ccc(C(=O)Nc2nc(C)c(Cc3ccc4c(c3)OCO4)s2)cc1	Shiga inhibitor 72, Cycloheximide cs 24
Cc1ccc(-n2ncc3ccccc3c2=O)cc1Cl	Shiga inhibitor 113.5, Cycloheximide cs 38.2, AmpC detergent inconclusive
Cc1ccc(SCCC(=O)N2CCOCC2)cc1	Cycloheximide cs 26
CC(=O)Nc1cccc(C(=O)/C=C/c2ccc(N(C)C)cc2)c1	Shiga inhibitor 76.0, Cycloheximide cs 41.9
CSC(C(=O)c1cc2ccccc2o1)c1ccccc1 (stereo not drawn)	none (no result: Shiga inhibitor, Cycloheximide cs)
O=C(Nc1ccc(N2CCOCC2)c(F)c1)c1ccncc1	Shiga inhibitor 60.8, Cycloheximide cs 17.9
Nc1nnc(SCC(=O)OCC(=O)NC23CC4CC(CC(C4)C2)C3)s1	AmpC detergent inconclusive
c1coc(-c2ccnc(-n3cccc3)n2)c1	Cycloheximide cs 46, AmpC detergent inconclusive
O=C1CCC(=O)N1CCSC(=S)N1CCSCC1	Shiga inhibitor 60, Cycloheximide cs 14
Clc1ccc(-n2nnc(-c3ncc[nH]3)n2)cc1Cl	none (no result: Shiga inhibitor, Cycloheximide cs, AmpC no deterg, AmpC detergent, SARS PLpro yeast)
CC(=O)Nc1cccc(C(=O)OCC(=O)NC2CCCCCCC2)c1	none (no result: Shiga inhibitor, Cycloheximide cs)
O=C(CSCc1ccccc1Cl)NCCSc1ccccn1	Cycloheximide cs 21
O=[N+]([O-])c1ccc(COc2cccc(CN3CCOCC3)c2)cc1	none (no result: Shiga inhibitor, Cycloheximide cs, AmpC no deterg, AmpC detergent, SARS PLpro yeast)
O=C(NCCOC(=O)c1ccccc1)c1ccc([N+](=O)[O-])cc1	none
O=C(Nc1nccs1)c1ncc(Cl)c(Cl)c1Cl	Shiga inhibitor 66.1, Cycloheximide cs 42.1
CCn1c(C)nc2cc(N)ccc21	Cycloheximide cs 35
O=C(Oc1cccc2cccnc12)c1ccco1	none
c1ccc(SCc2nc3ccccc3[nH]2)cc1	Shiga inhibitor 163, Cycloheximide cs 41, AmpC detergent inconclusive
COc1ccc(Br)cc1/C=C(\C(=O)O)c1ccc(S(=O)(=O)N2CCCC2)s1	none (no result: Shiga inhibitor, Cycloheximide cs, AmpC detergent)
CCCC(=O)Nc1ccc(N2CCN(C(=O)c3cc4ccccc4o3)CC2)cc1	none
COc1ccc(C)c2sc(=NC(=O)c3ccccc3)n(C)c12	Shiga inhibitor 69.3, Cycloheximide cs 18.4, AmpC no deterg inconclusive
Cc1ccc(C(=O)N2CCN(c3ccccn3)CC2)cc1C	none
Cc1sc(NC(=S)Nc2ccc(F)cc2)c(C(N)=O)c1C	none

Assay outcomes from PubChem BioAssay.
